# According to the supplement of paper PMC3334620:
# The full ranking holds about 33,000 sequences; the median of “E-score (-0.5 to 0.5)” is about -0.054, and the highest 2% start at about 0.35. What follows is part of a selection rich in the highest values, with near analogues and random picks from the rest.
# Biological target: T1, Stb5 (UniProt P38699)
# T1 sequence: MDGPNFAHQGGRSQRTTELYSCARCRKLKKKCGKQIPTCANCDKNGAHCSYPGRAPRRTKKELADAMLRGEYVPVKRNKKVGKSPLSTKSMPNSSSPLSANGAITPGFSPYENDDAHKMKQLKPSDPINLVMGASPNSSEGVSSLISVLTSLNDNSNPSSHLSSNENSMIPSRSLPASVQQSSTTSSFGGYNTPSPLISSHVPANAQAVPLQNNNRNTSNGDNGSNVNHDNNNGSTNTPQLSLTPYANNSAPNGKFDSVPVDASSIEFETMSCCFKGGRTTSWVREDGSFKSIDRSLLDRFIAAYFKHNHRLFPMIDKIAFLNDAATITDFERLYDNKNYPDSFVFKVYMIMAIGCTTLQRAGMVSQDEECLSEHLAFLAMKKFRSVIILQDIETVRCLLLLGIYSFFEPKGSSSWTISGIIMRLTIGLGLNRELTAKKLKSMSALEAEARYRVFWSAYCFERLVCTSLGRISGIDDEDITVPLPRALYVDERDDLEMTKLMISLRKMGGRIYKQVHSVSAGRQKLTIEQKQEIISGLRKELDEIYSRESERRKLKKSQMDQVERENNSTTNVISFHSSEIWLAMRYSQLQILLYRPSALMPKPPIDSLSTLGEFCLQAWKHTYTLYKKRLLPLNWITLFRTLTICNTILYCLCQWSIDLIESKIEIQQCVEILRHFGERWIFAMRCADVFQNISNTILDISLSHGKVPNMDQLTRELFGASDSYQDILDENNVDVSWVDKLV
# Experiment: PBM E-score (8-mer binding enrichment) (E-score (-0.5 to 0.5)); higher = stronger / more preferred TF binding
# Settings: protein concentration: 200 nM; construct: GST-full length
# Experimental: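 Universal 'all 10-mer' protein binding microarrays (Agilent AMADID 015681) probed with GST-tagged S. cerevisiae TFs (full-length or DBD) made by in vitro transcription/translation (PURExpress), about 100-200 nM. Bound TF was detected with fluorescent anti-GST. Each ungapped 8-mer (which stands for itself and its reverse complement) is scored by the PBM enrichment score (E-score), a modified Wilcoxon-Mann-Whitney statistic from -0.5 to +0.5, computed with the Universal PBM Analysis Suite. Scale: above 0.35 generally sequence-specific binding.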
row,Sequence,PBM E-score
1,GAACCTTC,-0.201
2,CAACCCGC,0.169
3,AGTACGAT,-0.165
4,ATCTTTTA,0.034
5,AATAGAAT,-0.187
6,ACGAGGCA,-0.206
7,CTCCGCCA,0.293
8,ACGTCGGC,0.27
9,AGGCCACC,-0.188
10,AGCACGAC,-0.2
11,AGCCTTAA,-0.0403
12,CGGCTTTA,0.439
13,AAACCCGA,0.395
14,AGCGATGC,-0.112
15,GGGGGATA,0.13
16,CGTTGTAA,-0.00989
17,CCTCCGTC,0.195
18,ATCTCCAC,0.0569
19,GCACCCGA,0.0572
20,ACCCCGAC,0.444
21,AGGGTGTA,-0.236
22,GTTGCAAC,0.183
23,CACCGGAC,0.413
24,ACACTATG,-0.13
25,GGGGTGAC,0.0132

row,Sequence,PBM E-score
1,GGGAATAC,0.302
2,ACGGGCCT,0.376
3,AATCTCCG,0.423
4,AAGCGCCA,-0.0397
5,AACTAGCC,-0.148
6,ACGCCCCG,0.188
7,GGGTCTCA,0.00241
8,ATACCGTC,0.357
9,GGCCACGA,0.111
10,ATCCGCTA,0.155
11,GCACCACA,-0.0487
12,AGGTCGCA,0.0143
13,GCCCCGCA,0.262
14,AGTGATAC,-0.128
15,CGTCCGAC,0.281
16,GAGGTATC,-0.0164
17,AGCACTTA,-0.0929
18,ATTGTCCC,0.0499
19,AAGTGCCG,0.409
20,GGCCGGAC,0.331
21,AATTCCCG,0.363
22,ATAAGGCG,-0.00531
23,CCCGGGGC,0.258
24,GGATAGGA,-0.00719
25,AGCCATAC,-0.269

row,Sequence,PBM E-score
1,ACGGTCAT,0.368
2,ACTTTGGG,-0.0994
3,AGTCTGGG,-0.291
4,AAGCCGCG,0.287
5,CACCGCCC,0.41
6,CATCCCGC,0.155
7,ACCGCCTA,0.206
8,AGGAGCTA,-0.0145
9,CATACCGA,0.279
10,ACTTACCG,0.195
11,CATACTGC,-0.045
12,ACCGACAT,0.322
13,AGGGAGCG,-0.0929
14,CGGCAGGA,0.134
15,ACAGCGGG,0.332
16,ATCGGATG,0.168
17,AGATGCGA,0.0797
18,CTATCCCC,0.276
19,CACCCCCC,-0.14
20,CCCGAGAG,0.0886
21,CTATACCC,0.229
22,GGACGGGA,0.1
23,GACTTCCA,-0.177
24,ACTATCCA,0.0766
25,CATGAACA,-0.0519

row,Sequence,PBM E-score
1,AGCCCGCT,0.317
2,CGACCGAC,0.271
3,AACTAGCA,-0.134
4,CGCGGCAC,0.288
5,TCCTCCGA,0.157
6,GCCGACGA,0.308
7,CGGCCCTA,0.426
8,ACACTTAA,-0.117
9,AGACCCCG,0.394
10,CGGTAATC,0.25
11,GTCCGCTA,0.374
12,GGGCTTAA,0.391
13,ACGCCGCA,0.354
14,CAATTATC,0.215
15,AGGTTATA,-0.0254
16,AACGGATC,0.16
17,ACCATCCA,-0.118
18,CGGTTCTA,0.36
19,AATGAGAG,-0.228
20,AGCGGCGA,0.317
21,TGTAACAA,-0.111
22,ACCCCAAA,-0.179
23,AAAAAGAT,-0.291
24,AGGCTCCG,0.246
25,ACTCCGAC,0.425

row,Sequence,PBM E-score
1,AGGACCTA,0.141
2,ACCCCCCA,-0.204
3,ATGCCCGC,0.366
4,ATCTTGGG,-0.145
5,ACACCGGT,0.421
6,ATAGTACC,0.359
7,CAAAACAG,-0.0698
8,GTAACTAC,0.109
9,CGGGACTC,0.184
10,ATACTCCG,0.371
11,AATTCCTA,-0.258
12,CGTCTAAA,-0.027
13,TGCCAGAA,-0.307
14,CGCCAGTC,0.131
15,ATACGGGC,0.103
16,TAATAAGA,0.0281
17,CGGATGTC,0.223
18,ACTCCGCC,0.384
19,ACCAGCCC,0.211
20,ACTGGCGC,-0.0545
21,TATGCACA,-0.16
22,CCCCCGAA,0.213
23,ACCACCCA,-0.217
24,GGGCATGA,-0.083
25,AGGAGGGG,-0.302

row,Sequence,PBM E-score
1,CGTACCGA,0.205
2,GGGGTTTA,0.329
3,AACCGCGG,0.347
4,AGAGTCCT,-0.216
5,AGTCCGGG,0.274
6,CACTACTA,-0.117
7,GACTAGTC,-0.117
8,CTCGCCGC,0.0978
9,TGTAGCAA,-0.0607
10,CCGCATTA,0.243
11,CGGGGTGA,0.432
12,ACCGGACG,0.329
13,AACGAGGC,-0.168
14,ACTCCGTA,0.35
15,CCGGCGGC,0.327
16,TGGAAGAA,-0.0838
17,AATGAATA,0.0406
18,GGCGGCAC,0.343
19,ACGTGCGA,-0.0649
20,CAGCAATA,-0.0729
21,ATGGACTC,-0.103
22,CACCGGTC,0.337
23,CGGATGTA,0.381
24,CCAATGCG,-0.208
25,CACACCGA,0.344

row,Sequence,PBM E-score
1,ACGGTGCA,0.127
2,AGGCACCA,-0.0686
3,GGGACCTA,0.138
4,CCCGACTA,0.312
5,AACCGTTC,0.128
6,AATCTTGG,-0.0505
7,AACCCCCG,0.401
8,CACGACGG,0.168
9,ACCGGGCC,0.306
10,ATTCCGGA,0.115
11,GCCCCGCC,0.403
12,ACCCCCTC,-0.265
13,AGGCGGGG,0.38
14,AAGTCGGT,0.324
15,GTAAGATA,0.0697
16,GGTCCGAA,0.328
17,ATGTTCCG,0.249
18,GAGTGGGC,0.0251
19,AATAAGCA,-0.0559
20,ATAGTCAC,-0.0899
21,GCACTCAA,-0.0587
22,ACAGGATC,-0.312
